Our source for the growth inhibition, inhibition and outcome values is PubChem BioAssay.

Values without a mark were called inactive. For part of these data: Measured potencies and affinities stand elsewhere. Activity calls are given as the source filed them. Unless noted, how the calls were made is not given here.

Assay [1] in a line: antimalarial activity against Dd2 strain (AID 2302;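 active means growth inhibition above 50% at the single 2 µM test dose, taken to imply half-maximal potency below 2 µM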;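 further: 0% = DMSO untreated growth and 100% = chloroquine plus artemisinin killed control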). Particulars: P. falciparum Dd2 in RBCs, LDH growth readout, 72 h; at 2 µM; active compounds read high.
Assay [2] is described as follows: human hepatoma cell viability loss – ATP luminescence, cytotoxicity control for P. falciparum antimalarial project, primary screen (AID 2303;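 active means inhibition above 50%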;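 further: 0% = DMSO wells and 100% = digitonin-killed cells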). Particulars: HepG2 viability, 24-48 h, at 10 µM, active compounds read high.
Assay [3] has as its target L-lactate dehydrogenase (Plasmodium falciparum (isolate CDC / Honduras)) (UniProt Q27743). In words: PfLDH activity inhibition – cell lysate, 3D7 strain, counter-screen for P. falciparum growth inhibition project (AID 2304).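 Further: 0% = vehicle and 100% = reference inhibitor.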 Particulars: P. falciparum 3D7 crude extract, LDH APAD/NBT absorbance; at 2 µM; active compounds read high.
Assay [4] in a line: inhibition of 3D7 malaria parasite growth – strain 3D7 (AID 2306).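 Further: 0% = DMSO wells and 100% = chloroquine plus artemisinin control wells.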 Particulars: P. falciparum 3D7 erythrocytic growth, LDH absorbance, 72 h; at 2 µM; active compounds read high.
Assay [5] has as its target Calcium-dependent protein kinase 1 (Plasmodium falciparum (isolate 3D7)) (UniProt P62344). The assay can be described thus: PfCDPK1 kinase inhibitors, biochemical, TCAMS library (AID 1159585; cut-off not given, nearly all actives have IC50 up to about 0.98 µM;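 further: inhibitors leave more ATP so luminescence rises with inhibition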). Particulars: recombinant PfCDPK1, Kinase-Glo ATP depletion luminescence. (In general: In Kinase-Glo more light means more ATP remaining.)
For assay [6], the target named is Plasmodium falciparum protein kinase 6 (PK6, PF3D7_1337100) (UniProt Q8IDW1). The assay can be described thus: PfPK6 kinase inhibitors, biochemical, TCAMS library (AID 1159586). Particulars: recombinant PfPK6, Kinase-Glo ATP depletion luminescence.
In assay [7] the target is Protein kinase 7 (PK7), Plasmodium falciparum 3D7 (PF3D7_0213400) (UniProt Q7YTF7). The assay can be described thus: inhibition of Plasmodium PK7 catalytic activity – biochemical, TCAMS antimalarial set, Kinase-Glo luminescence (AID 1159587). Particulars: recombinant PfPK7, Kinase-Glo ATP depletion luminescence.
Assay [8] concerns the target Calcium-dependent protein kinase 4 (Plasmodium falciparum (isolate 3D7)) (UniProt Q8IBS5). The assay can be described thus: PfCDPK4 kinase inhibitors, biochemical, TCAMS library (AID 1159588; cut-off not given, nearly all actives have IC50 up to about 0.91 µM). Particulars: recombinant PfCDPK4, Kinase-Glo ATP depletion luminescence.

Calcium-dependent protein kinase 1 (Plasmodium falciparum (isolate 3D7)), sequence (P62344 whole entry, looked up): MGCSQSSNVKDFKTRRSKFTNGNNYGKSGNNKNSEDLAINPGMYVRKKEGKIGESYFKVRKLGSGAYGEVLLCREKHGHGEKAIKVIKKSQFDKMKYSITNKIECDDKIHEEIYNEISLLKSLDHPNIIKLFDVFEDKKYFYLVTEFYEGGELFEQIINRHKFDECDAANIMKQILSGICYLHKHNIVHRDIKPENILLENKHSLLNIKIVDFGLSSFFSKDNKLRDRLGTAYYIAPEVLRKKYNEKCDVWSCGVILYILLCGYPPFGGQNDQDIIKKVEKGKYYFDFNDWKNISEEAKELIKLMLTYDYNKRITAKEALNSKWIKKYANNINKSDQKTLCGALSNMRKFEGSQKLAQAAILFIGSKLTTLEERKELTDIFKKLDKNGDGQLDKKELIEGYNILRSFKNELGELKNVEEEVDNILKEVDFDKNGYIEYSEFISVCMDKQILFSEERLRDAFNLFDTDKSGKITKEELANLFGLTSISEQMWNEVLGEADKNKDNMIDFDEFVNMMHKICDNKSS
L-lactate dehydrogenase (Plasmodium falciparum (isolate CDC / Honduras)), sequence (Q27743 whole entry, looked up): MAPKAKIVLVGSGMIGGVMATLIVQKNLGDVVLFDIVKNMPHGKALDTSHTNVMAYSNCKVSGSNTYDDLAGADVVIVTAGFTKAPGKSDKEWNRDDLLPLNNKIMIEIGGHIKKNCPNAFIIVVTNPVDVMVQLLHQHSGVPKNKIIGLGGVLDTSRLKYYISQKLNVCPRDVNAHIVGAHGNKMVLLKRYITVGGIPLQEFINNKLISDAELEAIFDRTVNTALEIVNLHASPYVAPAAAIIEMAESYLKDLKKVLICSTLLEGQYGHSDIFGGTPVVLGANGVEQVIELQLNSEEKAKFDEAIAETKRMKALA
Plasmodium falciparum protein kinase 6 (PK6, PF3D7_1337100), sequence (Q8IDW1 1-305): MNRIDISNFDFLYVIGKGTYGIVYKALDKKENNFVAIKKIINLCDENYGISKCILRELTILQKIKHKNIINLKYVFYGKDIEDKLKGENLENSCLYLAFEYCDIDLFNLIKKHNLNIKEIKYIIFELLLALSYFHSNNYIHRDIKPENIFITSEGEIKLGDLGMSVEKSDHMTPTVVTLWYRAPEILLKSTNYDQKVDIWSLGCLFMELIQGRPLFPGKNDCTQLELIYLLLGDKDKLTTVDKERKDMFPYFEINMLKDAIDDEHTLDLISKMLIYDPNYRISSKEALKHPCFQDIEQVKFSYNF
Calcium-dependent protein kinase 4 (Plasmodium falciparum (isolate 3D7)), sequence (Q8IBS5 whole entry, looked up): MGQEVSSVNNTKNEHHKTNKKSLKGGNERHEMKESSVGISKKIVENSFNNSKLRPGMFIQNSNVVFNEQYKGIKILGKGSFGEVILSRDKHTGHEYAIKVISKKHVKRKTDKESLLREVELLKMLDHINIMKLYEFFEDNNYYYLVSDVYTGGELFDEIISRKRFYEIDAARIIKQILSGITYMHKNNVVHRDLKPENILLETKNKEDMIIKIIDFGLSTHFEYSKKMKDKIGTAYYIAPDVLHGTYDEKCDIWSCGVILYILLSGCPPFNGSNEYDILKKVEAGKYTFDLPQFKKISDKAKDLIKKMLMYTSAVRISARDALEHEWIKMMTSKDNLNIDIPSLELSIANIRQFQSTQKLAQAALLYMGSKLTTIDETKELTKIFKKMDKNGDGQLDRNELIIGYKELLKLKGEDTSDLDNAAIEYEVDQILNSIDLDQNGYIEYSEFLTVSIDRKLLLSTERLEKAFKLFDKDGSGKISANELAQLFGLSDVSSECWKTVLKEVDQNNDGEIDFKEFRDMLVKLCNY
Protein kinase 7 (PK7), Plasmodium falciparum 3D7 (PF3D7_0213400), sequence (Q7YTF7 1-343): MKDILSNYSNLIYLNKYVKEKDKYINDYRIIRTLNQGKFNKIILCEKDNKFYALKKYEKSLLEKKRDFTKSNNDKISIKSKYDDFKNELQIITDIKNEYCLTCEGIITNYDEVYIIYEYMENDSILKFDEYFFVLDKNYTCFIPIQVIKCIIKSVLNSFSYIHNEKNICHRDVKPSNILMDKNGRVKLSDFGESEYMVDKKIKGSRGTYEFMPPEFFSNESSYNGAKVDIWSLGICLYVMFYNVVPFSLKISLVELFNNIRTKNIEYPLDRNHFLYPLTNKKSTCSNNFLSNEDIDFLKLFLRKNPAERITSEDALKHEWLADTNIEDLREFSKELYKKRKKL

A word on the inhibition: it is the change of the read-out against control, counted positive when it falls. For the molecule `CCn1ncc2c(NC3CCOCC3)c(CNC(=O)c3ccnn3C)c(C)nc21`, the growth inhibition in assay [1] and in assay [4] was 98% (active) in each case. Moreover, the inhibition in assay [2] was -11%; in assay [3] it was -2%. For the same molecule, the result in assay [5], in assay [6], in assay [7] and in assay [8] was inactive.
As to `Cc1nc(N=C(N)N)nc2ccc(C(C)(C)C)cc12`, the growth inhibition in assay [1] is 91% (active); in assay [4], 96% (active). In addition, the values for the inhibition in assay [2] and in assay [3] were 4% and -1%, respectively. Moreover, the outcome in assay [5], in assay [6], in assay [7] and in assay [8] was inactive.
As for `O=C(NC1CCN(Cc2ccccc2)CC1)c1ccc(-c2nc3cc(Cl)c(F)cc3[nH]2)cc1`, the growth inhibition in assay [1] and in assay [4] was 100% (active) in each case. Also, the inhibition was 13% in assay [2] and 3% in assay [3]. For the same molecule, the outcome in assay [5], in assay [6], in assay [7] and in assay [8] was inactive.
Take `CCCCC(=O)Nc1cc(=O)[nH]c2nc(-c3ccc(Cl)cc3)nn12`: the growth inhibition was 77% (active) in assay [1] and 89% (active) in assay [4]. For the same molecule, the inhibition in assay [2] was 1%; in assay [3] it was 0%. Further, the outcome in assay [5], in assay [6], in assay [7] and in assay [8] was inactive.
Consider `N[C@@H](COc1cccc2c(-c3ccncc3)c(-c3cccc(NC(=O)Nc4ccccc4)c3)nn12)c1ccccc1`, for which the growth inhibition in assay [1] was 71% (active); in assay [4] it was 101% (active). Besides, the inhibition in assay [2] is 9%; in assay [3], 2%. Also, the result in assay [5], in assay [6], in assay [7] and in assay [8] was inactive.
As for `CN(CCCCCN1CCC(NC(=O)Nc2ccc(C(F)(F)F)cc2)C1)C(=O)/C=C/c1ccc(Cl)c(Cl)c1` (centres undefined), the growth inhibition was 11% in assay [1] and 101% (active) in assay [4]. The inhibition in assay [2] is 28%; in assay [3], -3%. Moreover, the result in assay [5], in assay [6], in assay [7] and in assay [8] was inactive.
In the case of `O=C(NC1CC1)c1ccc(N2CCC(c3ccccc3)CC2)nc1`, the results for the growth inhibition in assay [1] and in assay [4] were 92% (active) and 93% (active), respectively. For the same molecule, the inhibition in assay [2] is 16%; in assay [3] it was 1%. Besides, the result in assay [5], in assay [6], in assay [7] and in assay [8] was inactive.
As for `COc1cc(OC)c(OC)cc1C=NNc1cc(C)nc2ccccc12`, the growth inhibition in assay [1] was 95% (active); in assay [4] it was 100% (active). Further, the figures for the inhibition in assay [2] and in assay [3] were 5% and 0%, respectively. Besides, the result in assay [5], in assay [6], in assay [7] and in assay [8] was inactive.
Take `O=C(/C=C/c1ccc(Cl)c(Cl)c1)NCCCCCN1CCC(NC(=O)Nc2ccc(Cl)cc2Cl)CC1`: the growth inhibition in assay [1] was 33%; in assay [4], 91% (active). Moreover, the inhibition in assay [2] is 96% (active); in assay [3], -2%. The outcome in assay [5], in assay [6], in assay [7] and in assay [8] was inactive.
For the molecule `COc1nc2c(N3CCN(CCNCc4ccc5c(n4)NC(=O)CS5)CC3)ccnc2cc1F`, the values for the growth inhibition in assay [1] and in assay [4] were 96% (active) and 101% (active), respectively. Also, the inhibition in assay [2] was 18%; in assay [3] it was -6%. The result in assay [5], in assay [6], in assay [7] and in assay [8] was inactive.
For the molecule `CN(C)c1ccc(N=C2N=C(Nc3ccc(N(C)C)cc3)c3ccccc32)cc1`, the growth inhibition is 20% in assay [1] and 93% (active) in assay [4]. Also, the results for the inhibition in assay [2] and in assay [3] were 23% and -5%, respectively. Moreover, the result in assay [5], in assay [6], in assay [7] and in assay [8] was inactive.
In the case of `Cc1cc(N(C)C)nc(Nc2ccc(NC(=O)C3CCCCC3)cc2)n1`, the growth inhibition is 68% (active) in assay [1] and 101% (active) in assay [4]. Also, the figures for the inhibition in assay [2] and in assay [3] were 3% and -1%, respectively. Moreover, the result in assay [5], in assay [6], in assay [7] and in assay [8] was inactive.
As for `COC(=O)[C@@H](NC(=O)[C@@H](Nc1ccc(C#N)c2ccccc12)C(C)(C)C)c1ccc(O)cc1`, the growth inhibition is 74% (active) in assay [1] and 101% (active) in assay [4]. Further, the inhibition in assay [2] is -4%; in assay [3], 1%. In addition, the outcome in assay [5], in assay [6], in assay [7] and in assay [8] was inactive.
Consider `CC(C)CNCc1ccc(-c2cccc(CN(C(=O)NCCc3ccccc3)C3CCN(Cc4ccccc4)CC3)c2)cc1`, for which the growth inhibition was 94% (active) in assay [1] and 100% (active) in assay [4]. Besides, the inhibition in assay [2] is 91% (active); in assay [3] it was -1%. The result in assay [5], in assay [6], in assay [7] and in assay [8] was inactive.
As for `Cc1ccc(NC(=O)c2ccc(CN3CCCN(CC4CCCCC4)CC3)cc2)cc1`, the results for the growth inhibition in assay [1] and in assay [4] were 42% and 93% (active), respectively. For the same molecule, the inhibition in assay [2] is 41%; in assay [3], -3%. Moreover, the result in assay [5], in assay [6], in assay [7] and in assay [8] was inactive.
Take `COc1ccc(-c2cccc(NC(=O)c3cccc(C#N)c3)c2)cc1CN(C)CCN(C)C`: the values for the growth inhibition in assay [1] and in assay [4] were 21% and 99% (active), respectively. Also, the figures for the inhibition in assay [2] and in assay [3] were -5% and 3%, respectively. The result in assay [5], in assay [6], in assay [7] and in assay [8] was inactive.
With `NC1=NC(c2ccccc2)N(c2ccc(Cl)c(Cl)c2)C(N)=N1` (centres undefined), the growth inhibition in assay [1] was 0%; in assay [4], 94% (active). For the same molecule, the inhibition was 13% in assay [2] and -2% in assay [3]. In addition, the outcome in assay [5], in assay [6], in assay [7] and in assay [8] was inactive.
Take `CC(C)(C)c1ccc2nc(-c3ccc(/C=C/C(=O)NCc4ccc(Cl)c(Cl)c4)cc3)[nH]c2c1`: the growth inhibition is 17% in assay [1] and 97% (active) in assay [4]. The inhibition in assay [2] was 41%; in assay [3], 0%. The result in assay [5], in assay [6], in assay [7] and in assay [8] was inactive.
